Here are results for 6 compounds from PubChem BioAssay.

Experiment [1] can be described thus: viability loss in pontine glioma line – cell-based, SU-DIPG-XVII, MIPE5.0, CellTiter-Glo, qHTS, dose response (AID 1347060; cut-off not given, nearly all actives have AC50 up to about 26 µM;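 also: cells exposed to compound for 48 hours before viability readout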). The settings on record: CellTiter-Glo ATP luminescence. A general note: Cellular ATP, detected with luciferase, serves as a proxy for viable cell number.
Experiment [2] in a line: viability loss in pontine glioma line – cell-based, JHH-DIPG-1, MIPE4.0, CellTiter-Glo, qHTS, dose response (AID 1347062; cut-off not given, nearly all actives have AC50 up to about 27 µM;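 also: cells exposed to compound for two days before readout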). The settings on record: JHH-DIPG-1 viability, CellTiter-Glo ATP luminescence.
Experiment [3] in a line: viability loss in pontine glioma line – cell-based, SU-DIPG-IV, MIPE4.0, CellTiter-Glo, qHTS, dose response (AID 1347063; cut-off not given, nearly all actives have AC50 up to about 30 µM;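 also: compound exposure lasted 48 hours before the viability readout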). The conditions noted are these: CellTiter-Glo ATP luminescence.
Experiment [4] is described as follows: viability loss in pontine glioma line – cell-based, SU-DIPG-XIII, MIPE5.0, CellTiter-Glo, qHTS, dose response (AID 1347064; cut-off not given, nearly all actives have AC50 up to about 23 µM;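 also: cells exposed to compound for 48 hours before the viability read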). The settings on record: CellTiter-Glo ATP luminescence.
A short description of experiment [5]: viability loss in pontine glioma line – cell-based, SU-DIPG-XXV, MIPE5.0, CellTiter-Glo, qHTS, dose response (AID 1347065; cut-off not given, nearly all actives have AC50 up to about 26 µM;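 also: cells exposed to compound for 48 hours before ATP readout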). The conditions noted are these: CellTiter-Glo ATP luminescence.
Experiment [6] is described as follows: growth inhibition of DIPG cells – cell-based, MIPE4.0 library, CellTiter-Glo luminescence, qHTS (AID 1347066; cut-off not given, nearly all actives have AC50 up to about 30 µM;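 also: cells exposed to compound for 48 hours before readout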). The conditions noted are these: SU-DIPG-VI viability, CellTiter-Glo ATP luminescence.
A short description of experiment [7]: viability loss with induced miR-34 in A549 – imaging, A549 dox-inducible miR-34, nuclei and caspase counts, primary screen (AID 1347080;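 active = compounds whose cell count with miR-34 switched on is under 0.7 times the count with it off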). The settings on record: A549 miR-34 inducible, Hoechst nuclei count, 48 h.
Experiment [8] can be described thus: compounds altering HSF1 focus formation in cells – imaging, Selleck Cancer Library (AID 1347162; in the data active = plate-normalised HSF1 focus index below about 0.46). The conditions noted are these: human cells, HSF1 nuclear foci imaging, at 10 µM; SSMD: measured here: HSF1 foci SSMD mean; cell count: measured here: cell number; plate-normalised HSF1 focus index: stronger effect = lower value.
A short description of experiment [9]: MELAS cybrid and Rieske KO viability enhancers – cell-based, MELAS cybrids, Rieske KO mouse fibroblasts, CellTiter-Glo, primary screen (AID 1508586;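 active = mean z-score across replicates of 1.96 or higher in either the MELAS or the Rieske mutant cell line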;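 also: z relative to plate mean and SD of compound and empty wells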). The settings on record: low glucose.
Experiment [10] is described as follows: drug combination growth inhibition, ovarian cancer – cell-based, oncology-focused library, rucaparib conditional, profiling panel (AID 1508598). The conditions noted are these: patient-derived ovarian cancer cells, CellTiter-Glo viability, 144 h, stronger effect = lower value.
Experiment [11] in a line: growth inhibition of DIPG cells – cell-based, MIPE5.0 library, qHTS (AID 1347068; cut-off not given, nearly all actives have IC50 up to about 30 µM;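 also: cells exposed to compound for 48 hours before viability readout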). The conditions noted are these: SU-DIPG-XXV viability. In general terms: In qHTS, concentration-response curves come from the screen itself.
Experiment [12] in a line: JHH-DIPG-1 glioma cell viability, MIPE5.0 library, CellTiter-Glo luminescence, qHTS (AID 1347067; cut-off not given, nearly all actives have AC50 up to about 26 µM;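 also: cells exposed to compound for 48 hours before readout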). The conditions noted are these: JHH-DIPG-1 glioma viability, CellTiter-Glo ATP luminescence.
[13] abbreviates: stronger effect = lower value, cell number ratio, induced over uninduced.
Setting [14] is: measured here: relative caspase fold change +Dox/-Dox.
[15] abbreviates: measured here: total cells with miR-34 induction, stronger effect = lower value.
The mark [16] stands for this setting: measured here: total cells without miR-34 induction.
[17] abbreviates: MELAS cybrid survival, CellTiter-Glo 48 h, stronger effect = higher value.
The mark [18] stands for this setting: Rieske KO mouse fibroblast survival, CellTiter-Glo 72 h.

Several values for one entry are separate records, joined by “and”; a condition that tells them apart may be missing. Equal values may be shown once. Inconclusive results are not listed. Activity calls are given as the source filed them.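 The calls were made as follows, unless noted: active = normalized viability below 100% at a tested concentration; inactive = the rest.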

What is called AC50 is the concentration at which the activity in the assay is half-maximal. Broadly, the viability is a read-out of living cells in per cent, often relative to untreated cells. For `CC(C)c1ccccc1Cc1cc(C(=O)Nc2ccc(S(=O)(=O)c3ccccc3C(C)(C)C)cc2)c(O)c(O)c1O`, the AC50 in experiment [1] is 23.5 µM (active); in experiment [2], 23.5 µM (active); in [3], 23.5 µM (active); in experiment [4], 20.9 µM (active); in experiment [5], 23.5 µM (active); in [6] it was 9.35 µM (active). Also, the fold change in experiment [7] (setting [13]) is 0.928 (inactive); in experiment [7] (setting [14]), 0.84. The cell count in [7] (setting [15]) was 2090; in [7] (setting [16]), 2260; in experiment [8] it was 7240. Further, the SSMD in experiment [8] is -1.79. In addition, the plate-normalised HSF1 focus index in [8] was 0.912 (inactive). Moreover, the z-score was 2.95 (active) in experiment [9] (setting [17]) and -0.101 in experiment [9] (setting [18]). Besides, the viability in experiment [10] (at 0.000305 µM, OCI-C5x cells, with rucaparib 10 µM, 100% = cells with rucaparib alone) is 105% (inactive); in experiment [10] (at 0.000305 µM, OCI-C5x cells, without rucaparib) it was 115% (inactive); in experiment [10] (at 0.000305 µM, OCI-P5x cells, with rucaparib 20 µM, 100% = cells with rucaparib alone) it was 124% (inactive); in experiment [10] (at 0.000305 µM, OCI-P5x cells, without rucaparib), 124% (inactive); in [10] (at 0.00122 µM, OCI-C5x cells, with rucaparib 10 µM, 100% = cells with rucaparib alone), 103% (inactive); in [10] (at 0.00122 µM, OCI-C5x cells, without rucaparib), 119% (inactive). Moreover, the viability in experiment [10] (at 0.00122 µM, OCI-P5x cells, with rucaparib 20 µM, 100% = cells with rucaparib alone) was 117% (inactive); in [10] (at 0.00122 µM, OCI-P5x cells, without rucaparib), 116% (inactive); in [10] (at 0.00488 µM, OCI-C5x cells, with rucaparib 10 µM, 100% = cells with rucaparib alone) it was 113% (inactive); in experiment [10] (at 0.00488 µM, OCI-C5x cells, without rucaparib) it was 116% (inactive); in experiment [10] (at 0.00488 µM, OCI-P5x cells, with rucaparib 20 µM, 100% = cells with rucaparib alone), 117% (inactive); in experiment [10] (at 0.00488 µM, OCI-P5x cells, without rucaparib), 121% (inactive). Besides, the viability in [10] (at 0.0195 µM, OCI-C5x cells, with rucaparib 10 µM, 100% = cells with rucaparib alone) is 110% (inactive); in experiment [10] (at 0.0195 µM, OCI-C5x cells, without rucaparib), 109% (inactive); in [10] (at 0.0195 µM, OCI-P5x cells, with rucaparib 20 µM, 100% = cells with rucaparib alone), 118% (inactive); in [10] (at 0.0195 µM, OCI-P5x cells, without rucaparib), 114% (inactive); in experiment [10] (at 0.0781 µM, OCI-C5x cells, with rucaparib 10 µM, 100% = cells with rucaparib alone) it was 110% (inactive); in [10] (at 0.0781 µM, OCI-C5x cells, without rucaparib), 111% (inactive). Besides, the viability in experiment [10] (at 0.0781 µM, OCI-P5x cells, with rucaparib 20 µM, 100% = cells with rucaparib alone) was 119% (inactive); in experiment [10] (at 0.0781 µM, OCI-P5x cells, without rucaparib) it was 114% (inactive); in experiment [10] (at 0.313 µM, OCI-C5x cells, with rucaparib 10 µM, 100% = cells with rucaparib alone), 101% (inactive); in [10] (at 0.313 µM, OCI-C5x cells, without rucaparib), 112% (inactive); in [10] (at 0.313 µM, OCI-P5x cells, with rucaparib 20 µM, 100% = cells with rucaparib alone) it was 112% (inactive); in experiment [10] (at 0.313 µM, OCI-P5x cells, without rucaparib) it was 110% (inactive). The viability in experiment [10] (at 1.25 µM, OCI-C5x cells, with rucaparib 10 µM, 100% = cells with rucaparib alone) is 106% (inactive); in experiment [10] (at 1.25 µM, OCI-C5x cells, without rucaparib), 118% (inactive); in experiment [10] (at 1.25 µM, OCI-P5x cells, with rucaparib 20 µM, 100% = cells with rucaparib alone), 98.8% (active); in experiment [10] (at 1.25 µM, OCI-P5x cells, without rucaparib), 97.4% (active); in experiment [10] (at 5 µM, OCI-C5x cells, with rucaparib 10 µM, 100% = cells with rucaparib alone), 21.8% (active); in experiment [10] (at 5 µM, OCI-C5x cells, without rucaparib) it was 90.4% (active). Further, the viability in [10] (at 5 µM, OCI-P5x cells, with rucaparib 20 µM, 100% = cells with rucaparib alone) was 10.9% (active); in experiment [10] (at 5 µM, OCI-P5x cells, without rucaparib) it was 21.5% (active).
Usually IC50 stands for the concentration that gives 50% inhibition. As to `Oc1ccc(-c2ccc(-c3cc(Nc4cccc(CNC5CC5)c4)n[nH]3)cc2)c(O)c1`, the AC50 in experiment [1] was 6.61 µM (active); in [2], 1.66 µM (active); in [3], 4.69 µM (active); in [4], 13.2 µM (active); in [5], 7.42 µM (active); in [6], 16.6 µM (active). Also, the IC50 in [11] is 26.3 µM (active).
`CC(C)=CC[C@@H](O)C1=CC(=O)c2c(O)ccc(O)c2C1=O`: the AC50 in experiment [1] is 20.9 µM (active); in experiment [2], 0.526 µM (active); in [3], 2.96 µM (active); in experiment [4] it was 11.8 µM (active); in experiment [5] it was 10.5 µM (active); in [6], 2.96 µM (active). Besides, the fold change is 1.09 (inactive) and 1.03 (inactive) in experiment [7] (setting [13]); 1.1 and 1.06 in experiment [7] (setting [14]). Also, the cell count was 2290 and 4460 in experiment [7] (setting [15]); 2110 and 4340 in [7] (setting [16]). Also, the z-score in [9] (setting [17]) was -1.24 (inactive); in experiment [9] (setting [18]), 1.65.
In the case of `COc1cc2nc(-c3cc(F)ccc3O)nc(N[C@@H]3CNC[C@H]3C(C)(C)O)c2cc1OC`, the AC50 in [1] is 9.34 µM (active); in [2], 10.5 µM (active); in experiment [3] it was 9.35 µM (active); in experiment [4] it was 5.25 µM (active); in experiment [5] it was 4.17 µM (active); in experiment [12], 8.33 µM (active). Also, the IC50 in [11] is 4.17 µM (active).
For `CNC(=O)c1nn(C)c2c1C(C)(C)Cc1cnc(Nc3ccc(N4CCN(C)CC4)cc3)nc1-2`, the half-maximal activity concentration (AC50) in [1] is 5.9 µM (active); in experiment [2] it was 2.35 µM (active); in experiment [3], 14.8 µM (active); in experiment [4] it was 6.61 µM (active); in experiment [5] it was 2.35 µM (active); in experiment [12], 8.33 µM (active). Moreover, in experiment [11], the concentration for half-maximal inhibition (IC50) was 9.34 µM (active). In addition, the fold change is 1.12 (inactive) in experiment [7] (setting [13]) and 0.794 in experiment [7] (setting [14]). For the same compound, the cell count in [7] (setting [15]) was determined as 1220; in experiment [7] (setting [16]), 1090. In addition, the z-score in experiment [9] (setting [17]) is 4.48 (active); in [9] (setting [18]) it was -3.65.
For the compound `OCCNC1CCCc2c1[nH]c1ccc(-c3ccccc3)cc21` (configuration not stated), the concentration at half-maximal activity (AC50) was 18.6 µM (active) in experiment [1]; 26.4 µM (active) in [2]; 20.9 µM (active) in [3]; 13.2 µM (active) in experiment [4]; 10.5 µM (active) in [5]; 10.5 µM (active) in experiment [12].
